From the supplement of paper PMC6853941
Unmarked numbers belong to inactive results.

Test system: MCF10A
Experiment: perturbation Mahalanobis distance of morphological profile vs DMSO controls (Mahalanobis distance (SD units)); higher = stronger morphological change, active = 7 or more
Settings: 72 h
Protocol: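 MCF10A cells were seeded onto drugs dispensed acoustically into 384-well plates, using one dose per drug chosen from its human peak plasma concentration, and incubated for 72 h at 37 °C. Cells were stained for DNA, tubulin and mitochondria and imaged; 78 CellProfiler features were extracted, plate-normalised and compared with DMSO wells.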

[1] = screen batch: Batch1_Mahalanobis_Distance
[2] = screen batch: Batch2_Mahalanobis_Distance

Row | SMILES | perturbation Mahalanobis distance [1] | perturbation Mahalanobis distance [2]
1 | C[C@]12C=CC(=O)N[C@@H]1CC[C@@H]1[C@@H]2CC[C@]2(C)[C@@H](C(=O)Nc3cc(C(F)(F)F)ccc3C(F)(F)F)CC[C@@H]12 [Dutasteride] (12 µM) | 2.35 | 2.96
2 | Cc1oncc1C(=O)Nc1ccc(C(F)(F)F)cc1 [Leflunomide] (333.1 µM) | – | 2.68
3 | COc1cc(C(=O)NCc2ccc(OCCN(C)C)cc2)cc(OC)c1OC [Trimethobenzamide] (257.426.762 µM) | 2.9 | 5.46
4 | CC(=O)O[C@]1(C(C)=O)CC[C@H]2[C@@H]3CCC4=CC(=O)CCC4=C3[C@@H](c3ccc(N(C)C)cc3)C[C@@]21C [Ulipristal Acetate] (3.9 µM) | 9.29 (active) | 10.4 (active)
5 | COc1cc2ncnc(Nc3ccc(F)c(Cl)c3)c2cc1OCCCN1CCOCC1 [Gefitinib] (34.7 µM) | – | 3.28
6 | S=c1nc[nH]c2nc[nH]c12 [6-Mercaptopurine] (9.9 µM) | 2.97 | 8.34 (active)
7 | O=C(CCCCCCC(=O)Nc1ccccc1)NO [Vorinostat] (9.8 µM) | 11 (active) | 18.4 (active)
8 | CC[C@]1(O)C[C@H]2CN(CCc3c([nH]c4ccccc34)[C@@](C(=O)OC)(c3cc4c(cc3OC)N(C)[C@H]3[C@@](O)(C(=O)OC)[C@H](OC(C)=O)[C@]5(CC)C=CCN6CC[C@]43[C@@H]65)C2)C1 [Vinblastine] (0.12 µM) | 11.4 (active) | –
9 | COc1ccc(C[C@@H]2c3cc(OC)c(OC)cc3CC[N@+]2(C)CCC(=O)OCCCCCOC(=O)CC[N@@+]2(C)CCc3cc(OC)c(OC)cc3[C@H]2Cc2ccc(OC)c(OC)c2)cc1OC [Cisatracurium Besylate] (18.1 µM) | 5.34 | 4.5
10 | CC(=O)O[C@@]12CO[C@@H]1C[C@H](O)[C@@]1(C)C(=O)[C@H](O)C3=C(C)[C@@H](OC(=O)[C@H](O)[C@@H](NC(=O)OC(C)(C)C)c4ccccc4)C[C@@](O)([C@@H](OC(=O)c4ccccc4)[C@H]21)C3(C)C [Docetaxel] (22.7 µM) | – | 2.26
11 | O=c1n(CCCN2CCN(c3cccc(Cl)c3)CC2)nc2ccccn12 [Trazodone] (21.5 µM) | 2.62 | 3.12
12 | O=C1C(CCS(=O)c2ccccc2)C(=O)N(c2ccccc2)N1c1ccccc1 (racemic) [(+/-)-Sulfinpyrazone] (41.84 µM) | 3.46 | 2.61
13 | CC1CNc2c(cccc2S(=O)(=O)N[C@@H](CCCN=C(N)N)C(=O)N2CC[C@@H](C)C[C@@H]2C(=O)O)C1 (stereo partly specified) [Argatroban] (6.9 µM) | 3.61 | 2.75
14 | N[C@@H]1CONC1=O [D-Cycloserine] (98 µM) | 7.56 (active) | 9.13 (active)
15 | CCCSc1ccc2nc(NC(=O)OC)[nH]c2c1 [Albendazole] (28.3 µM) | 13.8 (active) | 15.4 (active)
16 | CNC[C@H](O)c1ccc(O)c(O)c1 [Epinephrine] (27.3 µM) | 2.67 | 2.89
17 | CCOC(=O)C(C)(C)Oc1ccc(Cl)cc1 [Clofibrate] (325.5 µM) | 6.08 | 2.81
18 | CC(=O)S[C@@H]1CC2=CC(=O)CC[C@]2(C)[C@H]2CC[C@@]3(C)[C@@H](CC[C@@]34CCC(=O)O4)[C@H]12 [Spironolactone] (3 µM) | 3.75 | 5.83
19 | NC(=O)[C@@H]1CSSCCC(=O)N[C@@H](CCCCN=C(N)N)C(=O)NCC(=O)N[C@@H](CC(=O)O)C(=O)N[C@@H](Cc2c[nH]c3ccccc23)C(=O)N2CCC[C@H]2C(=O)N1 [Eptifibatide] (5.3 µM) | 2.23 | 2.48
20 | CC(=O)Nc1nnc(S(N)(=O)=O)s1 [Acetazolamide] (90 µM) | 3.52 | 2.44
21 | CC(C)NCC(O)COc1ccc(CC(N)=O)cc1 (stereo unspecified) [Atenolol] (18.8 µM) | 2.37 | 2.25
22 | NCCc1ccc(O)c(O)c1 [Dopamine] (2.5 µM) | 4.23 | 4.04
23 | NNC(=O)c1ccncc1 [Isoniazid] (73.5 µM) | 6.37 | 2.59
24 | NC(=O)c1ncn([C@@H]2O[C@H](CO)[C@@H](O)[C@H]2O)n1 [Ribavirin] (75.3 µM) | 5.79 | 11.4 (active)
25 | CNNCc1ccc(C(=O)NC(C)C)cc1 [Procarbazine] (13.6 µM) | 2.07 | 2.28
26 | OCC(O)COc1ccc(Cl)cc1 (stereo unspecified) [Chlorphenesin] (83.9 µM) | 2.63 | 4
27 | C[C@](N)(Cc1ccc(O)cc1)C(=O)O [Metyrosine] (71.7 µM) | 3.87 | 3.02
28 | Cc1cc2cc3c(C)cc(=O)oc3c(C)c2o1 [Trioxsalen] (0.07 µM) | 2.32 | 2.45

Row | SMILES | perturbation Mahalanobis distance [1] | perturbation Mahalanobis distance [2]
29 | Nc1ccc(O)c(C(=O)O)c1 [Mesalazine] (39.2 µM) | 3.41 | 2.94
30 | Cc1nnc(C(=O)NC(C)(C)C2=N/C(=C(\O)NCc3ccc(F)cc3)C(=O)C(=O)N2C)o1 [Raltegravir] (22.5 µM) | 6.75 | 4.95
31 | CCCCCCCN(CC)CCCC(O)c1ccc(NS(C)(=O)=O)cc1 (stereo unspecified) [Ibutilide] (0.08 µM) | 2.16 | 2.06
32 | O=NN(CCCl)C(=O)NCCCl [Carmustine] (0.2 µM) | 2.08 | 2.55
33 | Cc1ccc(NC(=O)c2ccc(CN3CCN(C)CC3)cc2)cc1Nc1nccc(-c2cccnc2)n1 [Imatinib] (14 µM) | 4.06 | 6.84
34 | CC1(C)N=C(N)N=C(N)N1c1ccc(Cl)cc1 [Cycloguanil] (3.4 µM) | 2.56 | 2.22
35 | Nc1c2c(nc3ccccc13)CCCC2 [Tacrine] (0.25 µM) | 2.25 | 2.5
36 | COC(=O)[C@H](c1ccccc1Cl)N1CCc2sccc2C1 [Clopidogrel] (0.12 µM) | 3.1 | 2.59
37 | CC(C)C1CCC(C(=O)N[C@H](Cc2ccccc2)C(=O)O)CC1 (stereo partly specified) [Nateglinide] (66.1 µM) | 2.59 | 3.16
38 | CN(CCOc1ccc(CC2SC(=O)NC2=O)cc1)c1ccccn1 (stereo unspecified) [Rosiglitazone] (4.2 µM) | 2.03 | 3.13
39 | C#CCN(C)Cc1ccccc1 [Pargyline] (1.9 µM) | 3.93 | 3.63
40 | OCCN(CCO)c1nc(N2CCCCC2)c2nc(N(CCO)CCO)nc(N3CCCCC3)c2n1 [Dipyridamole] (19.8 µM) | 2.41 | 3.01
41 | CCC(c1ccccc1)c1c(O)oc2ccccc2c1=O (stereo unspecified) [Phenprocoumon] (64.2 µM) | 2.32 | 3.97
42 | CN(C)CCCN1c2ccccc2CCc2ccccc21 [Imipramine] (6.2 µM) | 6.2 | 4.52
43 | CC(C)(Sc1cc(C(C)(C)C)c(O)c(C(C)(C)C)c1)Sc1cc(C(C)(C)C)c(O)c(C(C)(C)C)c1 [Probucol] (12.58 µM) | 2.88 | 3.01
44 | Cc1ccc(Nc2nccc(N(C)c3ccc4c(C)n(C)nc4c3)n2)cc1S(N)(=O)=O [Pazopanib] (132.6 µM) | 3.25 | 2.85
45 | Cc1nnc(C(C)C)n1C1C[C@H]2CC[C@@H](C1)N2CC[C@H](NC(=O)C1CCC(F)(F)CC1)c1ccccc1 (stereo partly specified) [Maraviroc] (11.35 µM) | 2.84 | 2.67
46 | CO[C@H]1O[C@@H]2O[C@@]3(C)CC[C@H]4[C@H](C)CC[C@@H]([C@H]1C)[C@@]24OO3 [Artemether] (3.9 µM) | 1.96 | 2.48
47 | NC(N)=NCC1COC2(CCCCC2)O1 (stereo unspecified) [Guanadrel] (140.7 µM) | 2.66 | 2.51
48 | COCCCOc1cc(C[C@@H](C[C@H](N)[C@@H](O)C[C@H](C(=O)NCC(C)(C)C(N)=O)C(C)C)C(C)C)ccc1OC [Aliskiren] (2.5 µM) | 2.96 | 2.64
49 | CS(=O)(=O)OCCCCOS(C)(=O)=O [Busulfan] (1.4 µM) | 2.31 | 2.95
50 | O=C(C1CCCCC1)N1CC(=O)N2CCc3ccccc3C2C1 (stereo unspecified) [Praziquantel] (3.2 µM) | 3.15 | 3.64
51 | C[N+](C)(C)CCOC(N)=O [Carbachol] (37 µM) | 2.88 | 2.82
52 | OC[C@H]1O[C@@H](n2cnc3c2NC=NC[C@H]3O)C[C@@H]1O [Pentostatin] (55.9 µM) | 4.44 | 3.34
53 | COc1cnc(NS(=O)(=O)c2ccc(N)cc2)nc1 [Sulfameter] (322.8 µM) | 6.64 | 3.67
54 | COc1cc(N)c(Cl)cc1C(=O)NC1CCN(CCCOc2ccc(F)cc2)CC1OC (stereo unspecified) [Cisapride] (0.85 µM) | 3.31 | 2.99
55 | Nc1nc(Cl)nc2c1ncn2[C@@H]1O[C@H](CO)[C@@H](O)[C@@H]1F [Clofarabine] (7.5 µM) | 10.2 (active) | 16.5 (active)
